Screening data (PubChem)
A selection: hits, their analogues and other compounds. The true share with any hit is near 28%.
CYP2C9 act: CYP2C9 (human) activation | AID 1024 | activation factor at 5 µM | 1.4% of 96,000 active | recombinant CYP2C9, luciferin-H conversion, luminescence; stronger effect = higher value; factor 1 = untreated enzyme, 0 = blocked;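 active = activation factor of 2 or more for CYP2C9 at a 5 µM dose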
Target sequence (P11712 whole entry, looked up): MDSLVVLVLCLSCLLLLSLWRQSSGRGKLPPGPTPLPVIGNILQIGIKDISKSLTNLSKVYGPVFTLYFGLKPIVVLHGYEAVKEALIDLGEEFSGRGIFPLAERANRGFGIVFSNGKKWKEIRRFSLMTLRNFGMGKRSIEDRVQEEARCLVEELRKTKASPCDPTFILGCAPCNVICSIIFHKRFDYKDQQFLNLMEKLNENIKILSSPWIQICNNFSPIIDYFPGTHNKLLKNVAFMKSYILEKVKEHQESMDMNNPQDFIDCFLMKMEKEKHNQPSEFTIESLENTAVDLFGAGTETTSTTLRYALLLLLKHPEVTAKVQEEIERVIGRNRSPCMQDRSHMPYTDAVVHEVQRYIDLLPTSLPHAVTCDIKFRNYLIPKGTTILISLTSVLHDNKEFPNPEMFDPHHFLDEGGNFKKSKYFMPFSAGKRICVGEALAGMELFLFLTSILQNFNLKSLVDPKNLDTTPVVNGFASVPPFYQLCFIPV
CYP2C19 inhib: blocks human cytochrome P450 2C19. CYP2C19 Supersomes, luciferin-H EGE luminescence, 30 min. inhibition, % at 5 µM. 21% of 96,000 active;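 active = CYP2C19 inhibition above a set limit at 5 µM in the primary screen, cut at about 50% in these data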
CYP2C19 activ: increases human CYP2C19 enzyme activity; 96,000 tested, under 10 active; recombinant CYP2C19, luciferin-H EGE luminescence; stronger effect = higher value; 0 = fully inhibited enzyme, 1 = untreated enzyme; activation factor at 5 µM; AID 1025;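 active = activation factor of at least 2 at 5 µM in the primary screen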
CD11b adhes enh: enhancers of human CD11b/CD18 binding to fibrinogen; P05107+P11215; K562 CD11b/CD18 adhesion to fibrinogen, ATPlite luminescence; activation, % at 10 µM; 0.07% of 93,000 active; AID 1499;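 active = 10 µM primary screen giving 50% or more activity, confirmed by 40% or more on retest at that dose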
CYP2C9 inhib: human CYP2C9 inhibition. CYP2C9 Supersomes, luciferin-H conversion, luminescence. P11712. 20% of 96,000 active. inhibition, % at 5 µM;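 active = blocking of liver enzyme CYP2C9 beyond about 50% at 5 µM, limit read from the data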
Mac1 fbg inh: inhibitors of human CD11b/CD18 binding to fibrinogen; P05107+P11215; K562 CD11b/CD18 adhesion to fibrinogen, ATPlite luminescence; Mn2+ added to activate the integrin; inhibition, % at 10 µM; 0.54% of 93,000 active;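 active = primary inhibition of 50% or more at 10 µM, then 40% or more on retest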
Large screens that a line does not name were inactive.

Cc1cc(C)cc(NC(=O)C2CCCC2)c1	none
CCN(CC)c1ccc(NC(=O)c2cccc(OC)c2)c(C)c1	CYP2C9 act 2.5
Cc1oc(C(=O)O)cc1COc1ccc2c3c(c(=O)oc2c1C)CCCC3	none
COCC(=O)Nc1cc(C(=O)Nc2cccc(C)c2C)ccc1Cl	CYP2C9 inhib 58
CCOC(=O)N1CCC2(CC1)C(C#N)=C(N)OC1=C2C(=O)CC(C)(C)C1	CYP2C9 inhib 54 (no result: CD11b adhes enh, Mac1 fbg inh)
CCC(CC)C(=O)Nc1cc(OC)c(OC)cc1C(=O)O	none
COc1ccccc1N1CCN(C(=O)c2ccc(CS(=O)(=O)c3ccccc3OC)o2)CC1	CYP2C9 inhib 78.9
Cc1ccc(NC(=S)NCc2cccnc2)cc1	CYP2C19 inhib 69.9 (no result: CD11b adhes enh, Mac1 fbg inh)
CCC1=NNc2cccc3c(OC)ccc1c23	none
CCOc1ccccc1CSc1nc2ccccc2[nH]1	none (no result: CYP2C9 act, CYP2C19 inhib, CYP2C19 activ, CYP2C9 inhib)
CCN(CCO)c1ncnc2c1sc1nc(C(C)C)c3c(c12)CC(C)(C)OC3	CYP2C9 inhib 76
COc1ccc(/C=N/Nc2snc(SC)c2C#N)cc1OC	CYP2C19 inhib 62, CYP2C9 inhib 61
COC(=O)c1c(NC(=S)Nc2ccc(F)cc2[N+](=O)[O-])sc2c1CCCCC2	Mac1 fbg inh 86 (no result: CYP2C9 act, CYP2C19 inhib, CYP2C19 activ, CYP2C9 inhib)
Cc1ccc(-c2noc(CSc3nnc(Cc4cccs4)n3-c3ccccc3)n2)cc1	CYP2C19 inhib 72
COc1ccc(COc2ccsc2C(=O)Nc2ccc(Cl)c(Cl)c2)cc1	CYP2C9 inhib 55 (no result: CD11b adhes enh, Mac1 fbg inh)
Cc1nnc(SCc2ccccc2F)n1NCc1cccs1	CYP2C19 inhib 93, CYP2C9 inhib 55
CCOC(=O)N1CCC(NC(=O)CCc2c(C)nc3ncnn3c2C)CC1	none (no result: CD11b adhes enh, Mac1 fbg inh)
O=C(c1ccc(Cn2cc(Br)cn2)o1)N1N=C(C(F)F)CC1(O)C(F)F (stereo unspecified)	CYP2C19 inhib 74, CYP2C9 inhib 93
Cc1cc(C(=O)CSc2nnc(-c3ccc4c(c3)OCO4)o2)c(C)n1-c1ccc(F)cc1	none (no result: CYP2C9 act, CYP2C19 inhib, CYP2C19 activ, CYP2C9 inhib)
COCCNC(=O)C1CCC(=O)N(c2ccc(OC)cc2)C1c1ccc(OC)c(OC)c1 (stereo unspecified)	none
CCOc1ccc(NC(=O)CN(C)CC(=O)Nc2ccccc2SC)cc1OCC	none (no result: CYP2C9 act, CYP2C19 inhib, CYP2C19 activ, CYP2C9 inhib)
CC(C)(C)N(Cc1ccccc1)C(=O)CSc1nc2ccccc2c(=O)[nH]1	CYP2C19 inhib 66, CYP2C9 inhib 82
COc1ccc(S(=O)(=O)Nc2ccc3c(c2)OCO3)cc1C(=O)O	none
COc1ccccc1NC(=O)c1ccc(NC(=O)COC(=O)C2CCCCC2)cc1	none (no result: CYP2C9 act, CYP2C19 inhib, CYP2C19 activ, CYP2C9 inhib)
O=C(Nc1nc(-c2ccccc2)cs1)C1c2ccccc2Oc2ccccc21	CYP2C9 inhib 72
C/C(=N\Nc1ccc([N+](=O)[O-])cc1[N+](=O)[O-])C(C)(C)C(C(=O)O)C(=O)O	none (no result: CYP2C9 act, CYP2C19 inhib, CYP2C19 activ, CYP2C9 inhib)
COc1ccc(NC(=O)CSc2nnc(-c3cccs3)n2-c2ccccc2)cc1	none
O=C(NCc1ccco1)C1CC(=O)N(c2ccc(F)cc2)C1 (stereo unspecified)	none
O=C(CSc1nc2ccccc2n1CCc1ccccc1)NC1CC1	none (no result: CYP2C9 act, CYP2C19 inhib, CYP2C19 activ, CYP2C9 inhib)
CCN1CCN(C(CNS(=O)(=O)c2ccc(OC)cc2)c2cccnc2)CC1 (stereo unspecified)	none
COc1cc(NC(=O)Cc2nn(C)c(=O)c3ccccc23)cc(OC)c1	CYP2C9 inhib 86
CCOc1cccc(NC(=O)C2CC(=O)NC(=Nc3ccccc3)S2)c1 (stereo unspecified)	CYP2C9 inhib 62
CC(C)(C)NC(=O)C(c1ccsc1)N(CCc1ccccc1)C(=O)Cn1nnc2ccccc21 (stereo unspecified)	none (no result: CD11b adhes enh, Mac1 fbg inh)
CCN(CC)S(=O)(=O)c1ccc2oc(C(=O)N3CCOCC3)c(C)c2c1	none
COc1ccc(OCC(=O)Nc2ccc(S(=O)(=O)Nc3cc(C)nc(C)n3)cc2)cc1	none
O=C(O)CC(c1cccc2ccccc12)n1cccc1 (stereo unspecified)	CYP2C9 inhib 51
Brc1ccc(-c2nc3ncccn3c2Nc2ccc3c(c2)OCCO3)o1	CYP2C9 inhib 57.5
Cc1ccccc1C(=O)c1c[nH]c(C(=O)NCCCn2ccnc2)c1	CYP2C19 inhib 67, CYP2C9 inhib 93
Cc1ccc(S(=O)(=O)N2CCOCC2)cc1N/N=C(\C#N)c1nc2ccccc2[nH]1	none (no result: CYP2C9 act, CYP2C19 inhib, CYP2C19 activ, CYP2C9 inhib)
Nc1nnc(C(c2ccccc2)c2ccccc2)s1	none
CN1CCN(S(=O)(=O)c2ccc3c4c(cccc24)C(=O)N3)CC1	CYP2C19 inhib 55
FC(F)(F)C1=CC(c2ccccc2)=NCCN1	none
CCC(CC)c1nc(NCCC(=O)O)c2ccccc2n1	none
CS(=O)(=O)N1CCN(c2ccccc2NC(=O)c2cccnc2Cl)CC1	none
CCCn1c(C)cc(=O)c2cc(NC(=O)c3cnccn3)ccc21	none
N=C1SCC(=O)N1c1nc(-c2ccccc2)cs1	none (no result: CD11b adhes enh, Mac1 fbg inh)
O=C(COC(=O)c1ccc(NS(=O)(=O)c2ccc3c(c2)OCCO3)cc1)NC1CC1	CYP2C9 inhib 62
Cc1ccc(CC2S/C(=C(/C#N)C(=O)NCc3ccco3)N(c3ccccc3)C2=O)cc1 (stereo unspecified)	none
CCOC(=O)C1=C(CSc2n[nH]c(N)n2)NC(=O)NC1C (stereo unspecified)	none
CN1C(=O)c2cccc(NC(=O)CCc3ccccc3)c2C1=O	CYP2C19 inhib 70, CYP2C9 inhib 62
CCC(C)NC(=O)c1ccccc1NC(=O)CN1C(=O)c2ccccc2S1(=O)=O (stereo unspecified)	CYP2C9 inhib 85
COc1ccc(C(=O)N2CCN(C(=O)c3ccncc3)CC2)cc1	none (no result: CD11b adhes enh, Mac1 fbg inh)
CC(C)C(=O)NCCn1ccc2ccccc21	CYP2C19 inhib 57 (no result: CD11b adhes enh, Mac1 fbg inh)
O=C(CCN1CCc2ccccc2C1)Nc1cccc(F)c1	CYP2C19 inhib 92
O=C(C1=COCCO1)N1CCN(C(c2ccccc2)c2ccccc2)CC1	CYP2C9 inhib 67
CCC1SC(CC)C(=O)N(CC(=O)Nc2ccc3c(c2)OCO3)C1=O (stereo unspecified)	none (no result: CYP2C9 act, CYP2C19 inhib, CYP2C19 activ, CYP2C9 inhib)
COc1ccc(CCNc2c(N)n(Cc3ccccc3)c(=O)[nH]c2=O)cc1OC	none
CCC(C(=O)N1CCc2ccccc2C1)n1nc(C)n2c(cc3occc32)c1=O (stereo unspecified)	CYP2C19 inhib 68, CYP2C9 inhib 69
O=S(=O)(Nc1nc2ccccc2[nH]1)c1ccc2ccccc2c1	CYP2C19 inhib 74
O=C(c1ccccc1)n1ccc(-c2cnc(-c3ccccc3)s2)n1	CYP2C19 inhib 56
CCn1c(COc2cccc3ccccc23)nnc1SCC(N)=O	none
O=C(Nc1ccc(F)c(F)c1)c1ccc(F)c(S(=O)(=O)N2CCOCC2)c1	none
Cc1cccc2c1NC(C)CC2C (stereo unspecified)	none
